Source: PubChem BioAssay
The source made the active and inactive calls. Unless noted, no rule for the calls is given here.

Columns and labels:
[1] = system: Wnt5a (protein binding on small-molecule microarray); assay: small molecules binding Wnt5a protein – biophysical, small-molecule microarray, 635/667 nm fluorescence, primary screen (AID 1142); settings: 635 nm fluorescence, higher = more signal;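 also: fluorescence read at 667 nm with signal to noise per printed feature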
[2] = ATP-based viability of Huh7 replicon cells – cell-based, CellTiter-Glo luminescence, basal, 48 h, cytotoxicity control for HCV replication inhibitor project, primary screen (AID 1143); settings: higher = more signal, called active from +8 up or from −8 down;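 also: Huh7 hepatoma cells carrying a hepatitis C replication reporter with no stimulus; test concentration not given here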
[3] = Pseudomonas biofilm growth suppression – PAO1 strain, BacTiter-Glo luminescence, LB-PBS, primary screen (AID 1144); settings: P. aeruginosa PAO1 biofilm, 12 h, higher = more signal
[4] = basal CRE-LacZ reporter activity in PC12 – cell-based, unstimulated, primary screen (AID 1145); settings: no forskolin, luminescence, 4.5 h, higher = more signal, called active from +8 up or from −8 down
[5] = forskolin-driven CRE-LacZ activity in PC12 – cell-based, CRE-LacZ reporter, forskolin-stimulated, primary screen (AID 1146); settings: luminescence, 4.5 h, higher = more signal, called active from +8 up or from −8 down;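 also: PC12 cells with 6xCRE LacZ reporter stimulated by forskolin 10 µM; beta-galactosidase reporter signal reflecting CREB driven transcription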
[6] = biological target: Streptavidin (Streptomyces avidinii) (UniProt P22629); assay: compounds binding control protein streptavidin – biophysical, small-molecule microarray, 635/667 nm fluorescence, artefact control for SMM compound annotation, primary screen (AID 1147); settings: higher = more signal;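 also: signal reflects streptavidin binding to arrayed compounds as a control protein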
[7] = probe aInhba binding on compound microarray – biochemical, small-molecule microarray, 635/667 nm fluorescence, primary screen (AID 1148); settings: higher = more signal;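 also: score merges 667nm spot fluorescence with signal-to-noise for antibody binding to printed compounds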
[8] = biological target: Torsin-1A (Homo sapiens) (UniProt O14656); assay: TOR1A wild-type binding on microarray – cell lysate, small-molecule microarray, lysate, 635/667 nm, primary screen (AID 1149); settings: COS7 hTOR1A-WT lysate, 635 nm fluorescence, higher = more signal
[9] = biological target: Torsin-1A (Homo sapiens) (UniProt O14656); assay: torsin A mutant lysate binding on microarrays – cell lysate, small-molecule microarray, COS7 lysate, 635/667 nm fluorescence, primary screen (AID 1150); settings: COS7 hTOR1A mutant lysate, 635 nm fluorescence, higher = more signal;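 also: score pools 667 nm emission and signal to noise measuring lysate protein binding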
[10] = system: Sonic hedgehog protein (Shh); assay: Sonic hedgehog microarray binding compounds – biochemical, small-molecule microarray, 635/667 nm fluorescence, primary screen (AID 1151); settings: 635 nm fluorescence, higher = more signal;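 also: Shh protein binding to compounds spotted on small-molecule microarray slides; score combines spot fluorescence intensity with signal-to-noise across triplicate slides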
[11] = optical density shifts of acrAB sulA E. coli – strain DRC41, OD650, 48 h, E. coli filamentation inducer project, primary screen (AID 1152); settings: higher = more signal, called active from +8 up or from −8 down;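 also: E. coli MC1000 strain DRC41 lacking acrAB efflux pump and sulA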
[12] = probe aLefty1 binding on compound microarray – biochemical, small-molecule microarray, 635/667 nm fluorescence, primary screen (AID 1153); settings: higher = more signal;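 also: score merges spot fluorescence with signal-to-noise ratio from the scanned slide images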
[13] = plasmodial surface anion channel blockers, osmotic lysis – cell-based, P. falciparum Indochina, OD700, 1 h, primary screen (AID 1154); settings: P. falciparum Indochina infected RBC osmotic lysis, higher = more signal, called active from +8 up or from −8 down
[14] = plasmodial surface anion channel blockers, osmotic lysis – cell-based, P. falciparum Indochina, OD700, 2 h, primary screen (AID 1155);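 also: lysis reports solute entry through the parasite surface anion channel PSAC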; settings: P. falciparum Indochina infected erythrocytes, higher = more signal, called active from +8 up or from −8 down
[15] = changes in parasitized red cell lysis, either direction – P. falciparum Indochina, OD700, 3 h, PSAC antagonist project, primary screen (AID 1156); settings: P. falciparum-infected erythrocytes, osmotic lysis, higher = more signal, called active from +8 up or from −8 down
[16] = plasmodial surface anion channel blockers, osmotic lysis – cell-based, P. falciparum Indochina, OD700, 18 h, primary screen (AID 1157); settings: P. falciparum Indochina infected erythrocytes, osmotic lysis OD700, 18 h; higher = more signal, called active from +8 up or from −8 down
[17] = S6 kinase pathway phospho-S6 level changes – cell-based, A549, cytoblot, luminescence, serum-stimulated, primary screen (AID 1158); settings: 5 h, higher = more signal;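 also: serum-stimulated A549 lung adenocarcinoma cells; signal is phosphorylated S6 detected by cytoblot immunostaining with HRP secondary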
[18] = biological target: NADPH oxidase 2 (Homo sapiens) (UniProt P04839); assay: compounds shifting NOX2 Amplex Red fluorescence – cell-based, HEK293-NOX2, PMA-stimulated, NOX inhibitor project, primary screen (AID 1159); settings: 45 min, higher = more signal, called active from +8 up or from −8 down; also: test concentration not given here
[19] = biological target: NADPH oxidase 4 (Homo sapiens) (UniProt Q9NPH5); assay: compounds shifting NOX4 Amplex Red fluorescence – cell-based, HEK293-NOX4, tetracycline-induced, NOX inhibitor project, primary screen (AID 1160); settings: HEK293-NOX4, Amplex Red H2O2 fluorescence, 45 min; higher = more signal, called active from +8 up or from −8 down
[20] = biological target: NADPH oxidase 5 (Homo sapiens) (UniProt Q96PH1); assay: compounds shifting NOX5 Amplex Red fluorescence – cell-based, HEK293-NOX5, NOX inhibitor project, primary screen (AID 1161); settings: HEK293-NOX5, ionomycin, 45 min, higher = more signal
Chain of NADPH oxidase 5 (Homo sapiens) (Q96PH1 whole entry, looked up): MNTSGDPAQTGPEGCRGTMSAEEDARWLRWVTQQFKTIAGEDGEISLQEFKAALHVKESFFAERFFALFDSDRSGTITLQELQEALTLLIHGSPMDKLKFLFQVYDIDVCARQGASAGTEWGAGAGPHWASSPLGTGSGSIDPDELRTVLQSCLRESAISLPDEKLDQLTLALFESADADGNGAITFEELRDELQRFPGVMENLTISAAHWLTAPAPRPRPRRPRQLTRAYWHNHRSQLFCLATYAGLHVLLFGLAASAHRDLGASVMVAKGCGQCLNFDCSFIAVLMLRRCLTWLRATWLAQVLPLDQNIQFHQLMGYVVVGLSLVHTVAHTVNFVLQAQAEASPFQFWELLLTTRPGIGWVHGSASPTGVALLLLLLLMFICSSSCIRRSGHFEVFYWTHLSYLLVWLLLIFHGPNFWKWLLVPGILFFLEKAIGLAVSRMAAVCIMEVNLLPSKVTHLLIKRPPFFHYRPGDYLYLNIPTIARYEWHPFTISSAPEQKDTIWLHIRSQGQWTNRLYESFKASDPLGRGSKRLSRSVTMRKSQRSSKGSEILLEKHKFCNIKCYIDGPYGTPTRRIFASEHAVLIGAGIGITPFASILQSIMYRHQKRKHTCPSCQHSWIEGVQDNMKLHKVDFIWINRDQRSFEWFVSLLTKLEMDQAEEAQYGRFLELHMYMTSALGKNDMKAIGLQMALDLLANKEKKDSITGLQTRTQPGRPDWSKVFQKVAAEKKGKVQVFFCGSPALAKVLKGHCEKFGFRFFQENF

Chain of Torsin-1A (Homo sapiens) (O14656 whole entry, looked up): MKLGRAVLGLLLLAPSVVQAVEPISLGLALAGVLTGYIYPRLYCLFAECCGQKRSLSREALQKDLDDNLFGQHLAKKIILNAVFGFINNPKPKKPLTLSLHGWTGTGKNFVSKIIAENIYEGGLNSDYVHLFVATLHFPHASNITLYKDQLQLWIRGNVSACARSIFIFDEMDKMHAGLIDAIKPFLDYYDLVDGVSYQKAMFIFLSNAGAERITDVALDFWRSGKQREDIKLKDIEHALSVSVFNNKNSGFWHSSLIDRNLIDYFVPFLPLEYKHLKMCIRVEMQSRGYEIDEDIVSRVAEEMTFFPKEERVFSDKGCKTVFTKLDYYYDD
Chain of NADPH oxidase 2 (Homo sapiens) (P04839 whole entry, looked up): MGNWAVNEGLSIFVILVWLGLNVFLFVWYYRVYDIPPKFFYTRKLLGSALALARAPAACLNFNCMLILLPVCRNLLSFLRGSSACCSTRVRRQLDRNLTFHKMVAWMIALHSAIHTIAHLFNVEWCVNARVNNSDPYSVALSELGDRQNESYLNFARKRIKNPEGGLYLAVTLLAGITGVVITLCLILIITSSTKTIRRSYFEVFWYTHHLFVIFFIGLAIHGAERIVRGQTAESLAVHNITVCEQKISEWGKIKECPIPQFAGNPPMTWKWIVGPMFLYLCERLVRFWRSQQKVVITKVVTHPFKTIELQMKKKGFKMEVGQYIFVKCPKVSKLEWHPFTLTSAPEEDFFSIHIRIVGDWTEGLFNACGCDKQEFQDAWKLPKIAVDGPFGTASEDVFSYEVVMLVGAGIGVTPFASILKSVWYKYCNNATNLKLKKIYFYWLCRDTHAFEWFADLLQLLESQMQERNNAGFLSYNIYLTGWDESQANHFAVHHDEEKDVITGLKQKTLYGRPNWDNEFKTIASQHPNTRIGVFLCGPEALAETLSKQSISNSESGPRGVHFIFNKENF
Chain of Streptavidin (Streptomyces avidinii) (P22629 whole entry, looked up): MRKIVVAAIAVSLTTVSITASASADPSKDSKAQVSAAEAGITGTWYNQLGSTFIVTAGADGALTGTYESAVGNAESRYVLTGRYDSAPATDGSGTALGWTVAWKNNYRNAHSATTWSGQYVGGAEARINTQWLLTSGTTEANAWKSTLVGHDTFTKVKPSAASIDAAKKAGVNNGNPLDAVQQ
Chain of NADPH oxidase 4 (Homo sapiens) (Q9NPH5 whole entry, looked up): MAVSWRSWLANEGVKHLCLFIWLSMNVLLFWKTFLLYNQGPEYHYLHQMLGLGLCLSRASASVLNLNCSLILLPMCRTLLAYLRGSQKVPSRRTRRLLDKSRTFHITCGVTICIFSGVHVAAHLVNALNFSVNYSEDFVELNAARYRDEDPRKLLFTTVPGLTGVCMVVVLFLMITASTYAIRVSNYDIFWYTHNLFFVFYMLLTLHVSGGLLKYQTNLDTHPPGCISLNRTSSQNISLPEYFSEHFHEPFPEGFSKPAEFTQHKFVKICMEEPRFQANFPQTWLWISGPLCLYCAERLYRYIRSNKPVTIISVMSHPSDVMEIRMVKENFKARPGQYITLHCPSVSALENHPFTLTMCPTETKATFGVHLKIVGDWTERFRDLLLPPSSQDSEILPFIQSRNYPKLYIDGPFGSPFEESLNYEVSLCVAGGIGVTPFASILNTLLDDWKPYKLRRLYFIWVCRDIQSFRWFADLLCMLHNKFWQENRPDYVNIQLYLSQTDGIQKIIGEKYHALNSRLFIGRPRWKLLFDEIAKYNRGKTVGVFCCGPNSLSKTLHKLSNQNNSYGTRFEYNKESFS

Compound	composite z-score [1]	z-score [2]	z-score [3]	z-score [4]	z-score [5]	composite z-score [6]	composite z-score [7]	composite z-score [8]	composite z-score [9]	composite z-score [10]	z-score [11]	composite z-score [12]	z-score [13]	z-score [14]	z-score [15]	z-score [16]	z-score [17]	z-score [18]	z-score [19]	z-score [20]
CCOC(=O)[C@H](Cc1ccccc1)NC(=O)CCC1CC(OC(=O)NCc2ccc3c(c2)OCO3)CC2(CCCC(COC(=O)NCc3cccc(C(F)(F)F)c3)O2)O1 (stereo not given in full)	-0.0271	-2.72 (inactive)	-0.518 (inactive)	-0.618 (inactive)	-0.0205 (inactive)	0.0284	0.0448	0.0337	0.134	1.17	-0.667 (inactive)	0.138	-0.272 (inactive)	-1.05 (inactive)	-0.106 (inactive)	-1.37 (inactive)	2.74	-0.661 (inactive)	-1.35 (inactive)	-0.999
COC(=O)[C@H](C)NC(=O)CCC1CC(OC(=O)NCCc2ccc(F)cc2)CC2(CCCC(COC(=O)NCC(c3ccccc3)c3ccccc3)O2)O1 (stereo not given in full)	-0.073	-0.169 (inactive)	-0.0102 (inactive)	1.27 (inactive)	-0.187 (inactive)	0.688	-0.0044	-0.311	0.387	0.282	0.523 (inactive)	-0.194	8.81 (active)	2.61 (inactive)	-0.286 (inactive)	0.492 (inactive)	0.71	0.238 (inactive)	0.0541 (inactive)	0.185
O=C1C2C=CC(C(O)c3ccc([N+](=O)[O-])cc3)N(Nc3ccc([N+](=O)[O-])cc3)C2C(=O)N1c1ccccc1 (stereo not given)	0.71	0.301 (inactive)	-0.328 (inactive)	-0.228 (inactive)	0.554 (inactive)	0.903	0.154	0.128	0.726	-0.114	-1.39 (inactive)	0.446	12.9 (active)	1.96 (inactive)	0.958 (inactive)	1.02 (inactive)	-0.922	-1.24 (inactive)	-2.87 (inactive)	-2.36
C=CC[C@@H]1C=C[C@H](ON=C(C)CCN2CCc3nc(CC)c(CC)cc3C2)[C@@H](CO)O1	0.255	-0.667 (inactive)	0.983 (inactive)	3.51 (inactive)	0.319 (inactive)	0.372	0.0785	0.97	1.12	1.85	0.31 (inactive)	0.288	2.65 (inactive)	0.37 (inactive)	0.412 (inactive)	0.294 (inactive)	-1.15	-1.24 (inactive)	0.492 (inactive)	1.82
O=C1[C@H]2[C@H]3[C@H](O)[C@H](O)CC(=NOCc4ccccc4)[C@H]3CC[C@H]2C(=O)N1C[C@@H]1CCCO1	0.171	-0.34 (inactive)	0.282 (inactive)	-0.298 (inactive)	-0.471 (inactive)	0.295	-0.0963	0.95	0.119	0.135	0.144 (inactive)	0.0455	5.97 (inactive)	0.673 (inactive)	-0.0092 (inactive)	0.479 (inactive)	0.067	0.421 (inactive)	0.511 (inactive)	-1.46
C=CCN1C(=O)[C@]2(O[C@H](CCn3cc(CCO)nn3)[C@@H]([Si](C)(C)c3ccc(OC)cc3)[C@@H]2C)c2cc(N3CCOC3=O)ccc21	-0.246	-4.23 (inactive)	-0.771 (inactive)	7.08 (inactive)	0.144 (inactive)	1.32	-0.253	0.419	0.855	0.6	-0.902 (inactive)	0.0509	6.82 (inactive)	0.536 (inactive)	-0.5 (inactive)	0.376 (inactive)	0.199	0.111 (inactive)	3.32 (inactive)	1.57
COCCOC(=O)N1C(=O)[C@@]2(c3ccccc31)[C@H](C(N)=O)[C@H]1C(=O)O[C@H](c3ccccc3)[C@H](c3ccccc3)N1[C@@H]2c1ccccc1OCCO	0.491	-4.01 (inactive)	1.67 (inactive)	0.362 (inactive)	0.406 (inactive)	0.662	0.126	0.918	0.815	1.19	0.582 (inactive)	0.144	3.59 (inactive)	1.14 (inactive)	-0.0776 (inactive)	1.2 (inactive)	0.404	1.56 (inactive)	1.43 (inactive)	0.483
CCOC(=O)CCN1C(=O)[C@H]2[C@H]3[C@H](O)[C@H](O)CC(=O)[C@H]3CC[C@H]2C1=O	0.0032	-3.04 (inactive)	-0.829 (inactive)	0.429 (inactive)	-0.236 (inactive)	0.275	-0.183	0.269	0.326	0.693	-1.98 (inactive)	-0.0984	-0.062 (inactive)	-0.426 (inactive)	-0.451 (inactive)	-1.42 (inactive)	1.11	-0.513 (inactive)	0.947 (inactive)	-0.00675
COC(=O)[C@H](C)NC(=O)CCC1CC(OC(=O)NCc2cccc3ccccc23)CC2(CCCC(COC(=O)NCC3CCCCC3)O2)O1 (stereo not given in full)	0.835	-0.426 (inactive)	-0.803 (inactive)	0.91 (inactive)	1.76 (inactive)	0.688	0.0543	1.02	1.05	1.43	-0.484 (inactive)	-0.325	0.994 (inactive)	-0.35 (inactive)	-0.555 (inactive)	0.125 (inactive)	-0.444	0.17 (inactive)	0.236 (inactive)	0.469
